Here are results for 21 compounds from PubChem BioAssay (Tox21).

Molecules are shown by their SMILES. Several values for one entry are separate records, joined by “and”; a condition that tells them apart may be missing. Equal entries are not always repeated. Results filed as inconclusive are left out. Where a call stands in place of a potency, no number is given. Activity calls are given as the source filed them. Calls come from the whole dose curve.
Potency is the fitted concentration of half-maximal effect.

The experiment is described as follows: qHTS assay to identify small molecule antagonists of the estrogen receptor alpha (ER-alpha) signaling pathway using the BG1 cell line (AID 743080).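 Note: BG1 cells stimulated with 17beta-estradiol alongside compound; nearly all actives have a fitted effect of over 25% in size.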 The note with it: BG1Luc4E2 ERE-luciferase antagonist mode, luminescence; activity change, negative = inhibition: at 70.3 µM (top of the series) unless noted. From the text: National Center for Advancing Translational Sciences [NCATS]
NIH Chemical Genomics Center [NCGC]
U.S. Environmental Protection Agency [EPA]
National Institutes of Environmental Health Sciences [NIEHS]
National Toxicology Program [NTP]
U.S. Food and Drug Administration [FDA]
Estrogen receptor (ER), a nuclear hormone receptor, plays an important role in development, metabolic homeostasis and reproduction. Endocrine disrupting chemicals (EDCs) and their interactions with steroid hormone receptors like ER causes disruption of normal endocrine function. Therefore, it is important to understand the effect of environmental chemicals on the ER signaling pathway. To identify ER antagonists, BG1-Luc-4E2 cell line (provided by Dr. Michael Denison from University of California) has been used to screen the Tox21 10K compound library. BG1Luc4E2 cell line endogenously expresses full-length ER-alpha and is stably transfected with a plasmid containing four estrogen responsive elements (ERE) upstream of a luciferase reporter gene.
Tox21 Assay Protocol Summary:
BG1-Luc-4E2 cells were cultured in phenol red free assay medium containing 10% charcoal stripped FBS for 5 days before the assay was performed. The cells were dispensed at 4,000 cells/4 uL of assay medium per well into white wall/solid-bottom 1536-well plates using a Multidrop Combi (ThermoFisher Scientific, Waltham, MA) dispenser. The assay plates were incubated at a 37C and 5% CO2 for 24 h, and then 23 nL of compounds dissolved in DMSO, positive controls or DMSO only was transferred to the assay plate using a Pintool station (Kalypsys, San Diego, CA), followed by addition of 1 uL of 17beta-estradiol in assay medium using a Flying Reagent Dispenser (Aurora Discovery, San Diego, CA). After the plates were incubated at 37 C and 5% CO2 for 21.5 h, 1 uL of CellTiter-Fluor reagent (Promega, Madison, WI) of measuring cytotoxicity was added using Flying Reagent Dispenser (FRD) to each well. The assay plates were incubated at 37 C and 5% CO2 for additional 30 min and the fluorescence intensity was quantified by a ViewLux plate reader (PerkinElmer, Shelton, CT). For measuring luciferase reporter gene activity, 4 uL of ONE-Glo reagent (Promega) was added to each plate using an FRD and luminescence was quantified by a ViewLux plate reader after 30 min incubation at room temperature.
(In qHTS, concentration-response curves come from the screen itself.)
On to `CCCn1cc[n+](C)c1`, for which the Potency result is “inactive”.
Still for that read-out and setting: the result for `O=C(O)C(Cl)Cl` reads “inactive”.
For `CCCCCCCCCCn1cc[n+](C)c1`, the activity change, negative = inhibition is -3.71% [at 95 µM] (active).
On to `CC(Cl)(Cl)C(=O)O`, for which the Potency entry was “inactive”.
Same read-out and setting: the result for `Cc1cc(Cl)ccc1OCC(=O)O` reads “inactive”.
As to `O=C(O)c1nc(Cl)ccc1Cl`, the Potency entry was “inactive”.
With `C[N+](C)(C)Cc1ccccc1`, the Potency entry is “inactive”.
With `CCCCCCCCCCCCCC[P+](CCCCCC)(CCCCCC)CCCCCC`, the Potency was 4.88 µM (active) and 3.89 µM (active) and 3.43 µM (active).
Same read-out and setting: the result for `C[C@]12CCC(=O)C=C1CC[C@@H]1[C@@H]2CC[C@]2(C)C(=O)CC[C@@H]12` reads “inactive”.
On the same count and under the same terms, next, `Nc1ccc(-c2ccc(N)c(Cl)c2)cc1Cl`: 64 µM (active); `Nc1ccc(Cl)cc1`: “inactive”.
As for `CCC(=O)C(CC(C)N(C)C)(c1ccccc1)c1ccccc1` (stereo unspecified), the Potency entry was “inactive”.
Same read-out and setting: next, `C1CCC(NC2CCCCC2)CC1`: “inactive”; `COCC(=O)N(c1c(C)cccc1C)C(C)C(=O)OC` (stereo unspecified): “inactive”.
With `COP(=O)(OC)OC=C(Cl)Cl`, the Potency entry is “inactive”.
Same read-out and setting: next, `Oc1ccccc1-c1ccccc1`: “inactive”.
Regarding `CC[n+]1ccccc1`, the Potency entry was “inactive”.
Same read-out and setting: next, `O=P1(N(CCCl)CCCl)NCCCO1` (stereo unspecified): “inactive”.
Regarding `CNC`, the Potency result was “inactive”.
For `OCCOc1ccccc1`, the Potency entry is “inactive”.
On the same count and under the same terms, the result for `CCNc1nc(Cl)nc(NCC)n1` reads “inactive”.
